A number with no mark means an inactive call. No stated cut-off is given here; in the data, active means remaining activity below about 50%; inactive means the rest.
Molecular target: Phospholipase D2 (Homo sapiens) (UniProt O14939)
Experiment: PLD2 inhibitors in cells, cell-based, HEK293, single concentration (AID 602143);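 further: tested at 200 nM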
Settings: HEK293 cellular PLD2 activity, percent of control; hits give low values

Phospholipase D2 (Homo sapiens), sequence (O14939 whole entry, looked up): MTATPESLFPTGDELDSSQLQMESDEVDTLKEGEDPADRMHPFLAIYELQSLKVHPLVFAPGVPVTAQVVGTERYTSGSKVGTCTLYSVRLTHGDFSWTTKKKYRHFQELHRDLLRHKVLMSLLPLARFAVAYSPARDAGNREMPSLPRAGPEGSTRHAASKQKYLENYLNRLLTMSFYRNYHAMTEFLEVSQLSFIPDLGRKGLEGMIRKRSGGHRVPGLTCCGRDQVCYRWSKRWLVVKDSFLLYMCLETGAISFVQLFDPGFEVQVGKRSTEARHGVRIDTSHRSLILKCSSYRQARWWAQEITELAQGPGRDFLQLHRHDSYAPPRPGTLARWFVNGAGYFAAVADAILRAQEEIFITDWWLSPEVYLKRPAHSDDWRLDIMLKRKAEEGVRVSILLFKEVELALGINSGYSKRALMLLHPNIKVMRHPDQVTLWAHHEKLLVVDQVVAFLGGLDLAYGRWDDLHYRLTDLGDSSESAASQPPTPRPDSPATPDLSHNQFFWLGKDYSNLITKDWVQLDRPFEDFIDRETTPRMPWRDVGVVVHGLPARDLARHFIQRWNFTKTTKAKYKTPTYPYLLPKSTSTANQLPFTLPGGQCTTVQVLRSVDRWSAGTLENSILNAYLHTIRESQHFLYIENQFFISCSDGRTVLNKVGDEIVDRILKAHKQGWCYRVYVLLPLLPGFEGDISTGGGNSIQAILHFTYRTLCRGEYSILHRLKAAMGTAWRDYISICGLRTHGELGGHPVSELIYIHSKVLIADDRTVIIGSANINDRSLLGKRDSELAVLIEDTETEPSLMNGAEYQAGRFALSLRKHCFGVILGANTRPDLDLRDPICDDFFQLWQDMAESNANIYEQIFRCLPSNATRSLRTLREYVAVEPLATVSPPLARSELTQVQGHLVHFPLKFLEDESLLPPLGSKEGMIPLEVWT
Phospholipase D2 (Homo sapiens), sequence (O14939 whole entry, looked up): as above

| SMILES | remaining activity [%] |
| --- | --- |
| NC1(CN2CCC(n3c(=O)[nH]c4cc(Cl)ccc43)CC2)CCCC1 (tested in a mixture with another compound) | 94.3 |
| O=C(NCCN1CCC(n2nnc3ccccc32)CC1)c1cnc2ccccc2c1 | 77.7 |
| C[C@@H](CN1CCC2(CC1)CN(S(C)(=O)=O)c1ccccc12)NC(=O)c1cnc2ccccc2c1 | 136 |
| O=C(NCCN1CCN(c2ccncc2)CC1)c1c2ccccc2cc2ccccc12 | 127 |
| O=C(NCCN1CCN(c2ccncc2)CC1)c1ccc(Cl)cc1 | 116 |
| C[C@@H](CN1CCC(n2c(=O)[nH]c3cc(I)ccc32)CC1)NC(=O)c1ccc(Cl)cc1 | 72.7 |
| O=C(NCCN1CCC2(CC1)CNc1ccccc12)c1cnc2ccccc2c1 | 90 |
| O=C(NCCN1CCC(c2nc3ccccc3[nH]2)CC1)c1cnc2ccccc2c1 | 80.6 |
| O=c1[nH]c2ccccc2n1C1CCN(CCNC(=S)Nc2cccc3ccccc23)CC1 | 100 |
| Cn1c(C2CCN(CCN)CC2)nc2ccccc21 (tested in a mixture with another compound) | 117 |
| C[C@@H](CN1CCC(n2c(=O)[nH]c3ccccc32)CC1)NC(=O)C1C[C@H]1c1ccccc1 (stereo not given in full) | 105 |
| C[C@@H](CN1CCC(c2nc3ccccc3[nH]2)CC1)NC(=O)C1CC1c1ccccc1 (stereo not given in full) | 90.3 |
| O=C1c2ccccc2C(=O)N1CCCNCc1ccccn1 | 116 |
| Cc1ccc(C(=O)N[C@@H](C)CN2CCC(n3c(=O)[nH]c4cc(Cl)ccc43)CC2)cc1 | 86 |
| O=C(NCCN1CCC(n2c(=O)[nH]c3ccccc32)CC1)c1cnc2ccccc2n1 | 87.4 |
| O=C(NCCN1CCC2(CCc3ccccc32)CC1)c1cnc2ccccc2c1 | 100 |
| O=C(NCCN1CCC2(CC1)CNCc1ccccc12)c1cnc2ccccc2c1 | 97.1 |
| CS(=O)(=O)NCCN1CCC(n2c(=O)[nH]c3ccccc32)CC1 | 96.5 |
| O=C(NCCN1CCN(c2ccncc2)CC1)c1cc2cc(F)ccc2[nH]1 | 65.5 |
| Cc1ccccc1NC(=S)NCCN1CCC(n2c(=O)[nH]c3ccccc32)CC1 | 145 |

| SMILES | remaining activity [%] |
| --- | --- |
| Cn1c(=O)n(C2CCN(CCNC(=O)c3ccc4ccccc4c3)CC2)c2ccccc21 | 52.7 |
| C[C@@H](CN1CCC(n2c(=O)[nH]c3ccccc32)CC1)NC(=O)c1cccnc1 | 97.3 |
| CC(C)[C@@H](CN1CCC(n2c(=O)[nH]c3ccccc32)CC1)NC(=O)c1cc2cc(F)ccc2[nH]1 | 79.5 |
| C[C@@H](CN1CCC(n2c(=O)[nH]c3ccccc32)CC1)NC(=O)c1ccc2ncccc2c1 | 82.2 |
| O=C(NCCN1CCN(c2ncccn2)CC1)c1ccc2ccccc2c1 | 90.4 |
| O=C(NCCN1CCN(c2ccccn2)CC1)c1ccc(Cl)cc1 | 106 |
| O=C(NCCN1CCC(n2c(=O)[nH]c3ccccc32)CC1)Nc1cccc(F)c1 | 87.9 |
| CC1(C)[C@@H]2CC[C@@]1(CS(=O)(=O)NCCN1CCC(n3c(=O)[nH]c4ccccc43)CC1)C(=O)C2 | 79.6 |
| O=C(NCCN1CCC(n2c(=O)[nH]c3cc(I)ccc32)CC1)C1CC1c1ccccc1 (stereo not given) | 57.2 |
| C[C@@H](CN1CCC(n2c(=O)[nH]c3cc(F)ccc32)CC1)NC(=O)c1ccc(F)c(F)c1 | 85.2 |
| NCCN1CCC(n2c(=O)[nH]c3cc(Cl)ccc32)CC1 (tested in a mixture with another compound) | 83.1 |
| C[C@@H](CN1CCC2(C=Cc3ccccc32)CC1)NC(=O)c1cnc2ccccc2c1 | 77.4 |
| CC(C(=O)NCCN1CCN(c2ccncc2)CC1)(c1ccccc1)c1ccccc1 | 110 |
| CC(C)[C@@H](CN1CCC(n2c(=O)[nH]c3ccccc32)CC1)NC(=O)[C@@H]1C[C@H]1c1ccccc1 | 74 |
| O=C(NCCN1CCC(n2c(=O)[nH]c3ccccc32)CC1)NCc1cccc(F)c1 | 101 |
| O=C(NCCN1CCC(n2c(=O)[nH]c3ccccc32)CC1)N1c2ccccc2C=Cc2ccccc21 | 66.5 |
| O=C(NCCN1CCC(n2c(=O)[nH]c3ccccc32)CC1)c1ccccc1-c1ccccc1 | 83.4 |
| Cc1cccc(C(=O)NCCN2CCC(n3c(=O)[nH]c4ccccc43)CC2)n1 | 52.5 |
| O=C(NCCN1CCC(C(=O)Nc2ccccc2)CC1)c1ccc2ccccc2c1 | 106 |
| O=C(NCCN1CCC(n2c(=O)[nH]c3ccccc32)CC1)c1cnccn1 | 139 |

Reference: PubChem BioAssay AID602143 (Vanderbilt Specialized Chemistry Center, 2011)
